Screening results from PubChem BioAssay.
FLuc counter – qHTS profiling assay for firefly luciferase inhibitor/activator using purifed enzyme and Km concentrations of substrates (counterscreen for miR-21 project); purified FLuc, Km substrates, luminescence inhibition; Luciferin 4-monooxygenase (Photinus pyralis), P08659; hit rate 6.9% among 360,000; Potency, µM (doses to about 57.5 µM), for inactives: at the highest dose activity change, negative = inhibition, actives largely listed as inhibitors;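 note: plate controls were vehicle for no effect and reference inhibitor for full effect; nearly all actives have a fitted effect of over 55% in size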
Target sequence (P08659 whole entry, looked up): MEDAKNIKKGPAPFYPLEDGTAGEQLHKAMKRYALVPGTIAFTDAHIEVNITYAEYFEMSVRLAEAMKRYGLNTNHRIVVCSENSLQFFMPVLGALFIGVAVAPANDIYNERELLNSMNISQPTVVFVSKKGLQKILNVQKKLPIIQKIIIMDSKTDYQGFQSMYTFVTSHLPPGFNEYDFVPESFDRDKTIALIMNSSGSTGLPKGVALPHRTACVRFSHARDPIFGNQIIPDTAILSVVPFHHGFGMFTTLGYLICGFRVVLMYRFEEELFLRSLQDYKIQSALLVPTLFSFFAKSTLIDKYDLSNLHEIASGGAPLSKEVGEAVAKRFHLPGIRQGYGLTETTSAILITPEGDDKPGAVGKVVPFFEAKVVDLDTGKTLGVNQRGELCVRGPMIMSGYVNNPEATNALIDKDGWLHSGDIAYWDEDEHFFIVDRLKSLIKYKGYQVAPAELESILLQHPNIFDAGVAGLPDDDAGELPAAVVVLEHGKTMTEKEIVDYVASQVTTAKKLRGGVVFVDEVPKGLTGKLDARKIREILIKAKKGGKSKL
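Purified P. pyralis luciferase, 10 nM final, with Km-level 10 uM D-luciferin and 10 uM ATP in 50 mM Tris acetate pH 7.5, 10 mM Mg acetate, 0.01% Tween-20, 0.05% BSA; 6-point qHTS titration about 60 µM downward; luminescence read.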
Rab9 promoter act – qHTS Assay for Rab9 Promoter Activators; Huh7 Rab9 promoter-luciferase reporter, luminescence, 24 h; hit rate 2.8% among 320,000; Potency, µM (top dose mostly 9.22 µM), for the others: at the top dose activation, negative = inhibition, most hits filed as activators; AID 485297, 2010; note: % of control where 0% means no effect; nearly all actives have a fitted effect of over 60% in size
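Huh7 cells stably carrying a Rab9 promoter-luciferase reporter, 1500 cells per well in OP-MEM I with 10% FBS, treated with compound 24 hours at 37C. Luciferase activity read by luminescence after 10 minutes with Amplite reagent.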
NPC1 prom act – qHTS Assay for NPC1 Promoter Activators; Huh7 NPC1 promoter luciferase reporter, 24 h; hit rate 2.4% among 320,000; Potency, µM (highest dose often 9.22 µM), for the others: at the top dose activation, hits mostly activators; note: % of control where 0% means no effect; nearly all actives have a fitted effect of over 60% in size
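NPC1 promoter–luciferase Huh7 cells; 24 h compound; luminescence.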
ELG1 repair inh – qHTS screen for small molecules that inhibit ELG1-dependent DNA repair in human embryonic kidney (HEK293T) cells expressing luciferase-tagged ELG1. hit rate 2.3% among 330,000. Potency, µM (top dose mostly 46.1 µM), inactives show top-dose activity change, negative = inhibition, usual class: inhibitors. HEK293T ELG1-luciferase reporter, luminescence, 16 h; DNA damage induced by 5-fluorouridine; note: % is set by controls: 0 for no effect and ±100 for the full control effect; nearly all actives have a fitted effect of over 55% in size
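Overnight (16 hr) co-exposure of 2,000 cells/well to 5-fluorouridine and compound at 37 °C preceded detection. Luciferase was quantified via ONE-Glo luminescence; loss of signal denotes inhibition.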
ELG1 genotox – qHTS screen for small molecules that induce genotoxicity in human embryonic kidney (HEK293T) cells expressing luciferase-tagged ELG1; HEK293T ELG1-luciferase reporter, luminescence, 16 h; Potency, µM (doses to about 46 µM), for inactives: at the highest dose activity change, positive = activation, hits mostly activators; hit rate 1.3% among 330,000; note: % of control where 0% means no effect; nearly all actives have a fitted effect of over 60% in size
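Step 1: seed 2,000 HEK293T ELG1-luciferase cells per well. Step 2: add compound or DMSO, incubate 16 hr at 37 °C. Step 3: ONE-Glo, 30 min at room temperature, read luminescence.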
SMN2 splice up – qHTS Assay for Enhancers of SMN2 Splice Variant Expression; Potency, µM (series often up to 46.1 µM), without a hit: at the top dose activity change, positive = activation, most hits filed as activators; AID 1458, 2008; HEK293 SMN2-luciferase splicing reporter, luminescence, 30-36 h; hit rate 2.8% among 210,000; note: % of control where 0% means no effect; nearly all actives have a fitted effect of over 55% in size
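qHTS luciferase splicing reporter: luminescence rises when SMN2 exon 7 is included in transfected HEK293 cells. Compound exposure lasted 30-36 h at 37C, with 4.5 mM final sodium butyrate as control, followed by a ONE-Glo read.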
The depositor's hits bear a star; [ ] = dose if it differs, or a comment. Shown are actives, neighbours in structure and some others; about 9.4% of the full set was active somewhere. Calls come from the whole dose curve; as a rule, active = well fitted curve in the direction sought with a large enough effect; inconclusive = small, poorly fitted or top-dose-only effect, or another doubt; inactive = no such curve, though single readings can be large; an effect the other way counts as inactive or inconclusive. Potency is the fitted concentration of half-maximal effect.

For CCOC(=O)c1cnc2cc(C(F)(F)F)ccc2c1Nc1ccc(F)cc1F the results were FLuc counter -1% and SMN2 splice up -11%.
For Cc1cccc(CN2C(=O)/C(=C\c3ccc(C(=O)NCCN4CCOCC4)cc3)Sc3ccccc32)c1 the results were FLuc counter -1%, Rab9 promoter act -10%, NPC1 prom act 2%, ELG1 repair inh 21µM* and ELG1 genotox -16%.
Screening N/C(=N\OC(=O)C(c1ccccc1)c1ccccc1)c1cccnc1 returned FLuc counter 0%, Rab9 promoter act -2%, NPC1 prom act 1%, ELG1 repair inh 24%, ELG1 genotox 1% and SMN2 splice up -6%.
Screening CCOc1ccccc1CNC(=O)c1cc2cc(S(=O)(=O)N3CCCCC3)ccc2n1C returned FLuc counter 1%.
O=C1c2ccccc2C(=O)N1c1cccc(-c2csc(Nc3ccc4c(c3)OCO4)n2)c1 was read as FLuc counter 2.1µM*, Rab9 promoter act 29%, NPC1 prom act 18%, ELG1 repair inh inconclusive, ELG1 genotox 16% and SMN2 splice up inconclusive.
O=C(COc1ccc(/C=N/NC(=O)CSCc2ccc([N+](=O)[O-])cc2)cc1)NCc1ccco1 was read as FLuc counter -5%, Rab9 promoter act -1%, NPC1 prom act -2%, ELG1 repair inh 23µM*, ELG1 genotox -3% and SMN2 splice up -26%.
Cc1ccc(-c2nc3cc(C(C)C)ccc3o2)cc1NC(=O)c1cccs1 was read as FLuc counter 1.9µM* and SMN2 splice up -6%.
O=C(Nc1ccccc1)N1CCCc2ccccc21 was read as FLuc counter -14%, Rab9 promoter act -1%, NPC1 prom act 0%, ELG1 repair inh 7%, ELG1 genotox 5% and SMN2 splice up 14%.
`CC(/C=N\NC(=O)c1cc(C)oc1C)=C\c1ccccc1` gave FLuc counter 2.1µM*, Rab9 promoter act 2.5µM*, NPC1 prom act inconclusive, ELG1 repair inh inconclusive, ELG1 genotox inconclusive and SMN2 splice up inconclusive.
COCCCNC(=S)N1CCCN(c2nc3cc(C)ccc3cc2C#N)CC1 was read as FLuc counter inconclusive, Rab9 promoter act 0%, NPC1 prom act -2%, ELG1 repair inh 21µM*, ELG1 genotox -14% and SMN2 splice up -54%.
Screening O=C(NCc1cc([N+](=O)[O-])ccc1O)c1cccnc1Sc1ccc(Cl)cc1 returned FLuc counter inconclusive, Rab9 promoter act 16%, NPC1 prom act inconclusive, ELG1 repair inh inconclusive and ELG1 genotox 6.5µM*.
For Nc1ccc2nc(NC(=O)C3CCCCC3)sc2c1 the results were FLuc counter 6.7µM*, Rab9 promoter act 4.5µM*, NPC1 prom act inconclusive, ELG1 repair inh inconclusive, ELG1 genotox 21µM* and SMN2 splice up 14µM*.
Screening COc1ccc(CN(C)C(=O)c2ccc(OCC(=O)Nc3cccc(C(F)(F)F)c3)c(OC)c2)c(OC)c1 returned FLuc counter 1%, Rab9 promoter act -26%, NPC1 prom act -18%, ELG1 repair inh inconclusive and ELG1 genotox inconclusive.
COc1ccc(F)cc1S(=O)(=O)NCC(c1ccco1)S(=O)(=O)c1ccc(F)cc1 (centres undefined) was read as FLuc counter -7%.
`CC(=O)c1ccc(N=Cc2c(O)n(-c3cc(Cl)ccc3N3CCOCC3)c(=O)c3ccccc23)cc1` gave FLuc counter -14%, Rab9 promoter act -12%, NPC1 prom act -4%, ELG1 repair inh 7.3µM*, ELG1 genotox -1% and SMN2 splice up 25%.
NC(N)=Nc1nc2cc([N+](=O)[O-])ccc2o1 was read as FLuc counter inconclusive, Rab9 promoter act 9%, NPC1 prom act -1%, ELG1 repair inh inconclusive and ELG1 genotox 10%.
